# A549 tox – A549 cytotoxicity, counter-screen for Nrf2 inhibitors; A549 ARE-Fluc cells, CellTiter-Fluor viability, 18-24 h; actives 0.16% (n = 390,000); Potency, µM (highest dose often 46 µM), for the others: at the top dose activity change, negative = cytotoxicity, most hits filed as inhibitors; AID 504648; also: potency is read from the fitted curve at half-maximal effect
#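 Cytotoxicity counterscreen: CellTiter-Fluor fluorescence was measured in A549 ARE_Fluc cells after 18-24 h of compound exposure in a concentration series. The subsequent BugLite luminescent read reports ARE-luciferase activity.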
# Giardia killer – Giardia lamblia killing. activity change, % at 7.66 µM, hits read low. actives 0.15% (n = 340,000). Giardia lamblia trophozoite viability; in the data active = activity change below about -80%; inconclusive = between about -30% and that limit;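 also: parasites exposed to compound for two days anaerobically before the ATP read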
#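 Luminescent ATP signal served as the viability read-out, measured 15-30 min after adding ATP detection reagent to trophozoites that had been incubated with compounds for 48 hrs at 37 deg C anaerobically at 100 cells/well.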
# KB-3-1 cytotox – KB-3-1 parental cell cytotoxicity; KB-3-1 viability, CellTiter-Glo ATP luminescence, 72 h; Potency, µM (top dose mostly 46.1 µM), hits mostly cytotoxic; actives 1.4% (n = 400,000); also: potency is read from the fitted curve at half-maximal effect; nearly all actives have a fitted effect of over 60% in size
#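 Cytotoxicity in the drug-sensitive parental line KB-3-1 was scored as loss of CellTiter-Glo luminescence following 72 h incubation with compound. Values come from curve fitting of normalized concentration-response data.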
# PI4K2A block – inhibitors of human PI4K2A; AID 1346378; actives 0.13% (n = 420,000); purified PI4K2A, ADP-Glo luminescence, 1 h; stronger effect = lower value; activity change, negative = inhibition, % at 76.9 µM; in the data active = activity change below about -50%; inconclusive = mostly about -30% to -49%;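 also: -100% = wells without enzyme as full effect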
# Target sequence (Q9BTU6 whole entry, looked up): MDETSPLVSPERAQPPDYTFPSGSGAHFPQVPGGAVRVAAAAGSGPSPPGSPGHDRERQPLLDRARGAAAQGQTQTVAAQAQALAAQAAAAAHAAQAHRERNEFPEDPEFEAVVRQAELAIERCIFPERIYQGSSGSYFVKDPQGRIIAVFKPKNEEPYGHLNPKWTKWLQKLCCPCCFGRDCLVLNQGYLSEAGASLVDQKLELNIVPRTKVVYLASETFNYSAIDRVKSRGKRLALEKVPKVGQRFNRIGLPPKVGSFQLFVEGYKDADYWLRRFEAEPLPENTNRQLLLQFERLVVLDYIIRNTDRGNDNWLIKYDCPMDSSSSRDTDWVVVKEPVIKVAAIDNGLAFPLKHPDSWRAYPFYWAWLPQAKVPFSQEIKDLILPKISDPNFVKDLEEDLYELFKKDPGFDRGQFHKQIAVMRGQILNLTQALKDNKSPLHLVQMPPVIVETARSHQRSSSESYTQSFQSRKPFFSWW
#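 PI4K2A activity was measured by ADP-Glo luminescence: enzyme (4 ug/mL stock) and phosphatidylinositol (1.2 mM stock) in Tris pH 7.5/MgCl2/EGTA/Triton X-100 buffer were reacted with ATP (300 microM stock) for one hour at ambient temperature.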
# Nrf2 inh – blocks Nrf2 signaling; A549 ARE-Fluc reporter, luciferase luminescence, 18-24 h; Potency, µM (top dose mostly 46 µM), for inactives: at the top dose activity change, negative = inhibition, most hits filed as inhibitors; actives 2.1% (n = 360,000); AID 504444; also: potency is read from the fitted curve at half-maximal effect; nearly all actives have a fitted effect of over 60% in size
#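 A549 ARE_Fluc cells (5000/well, 5% FBS OPTI-MEM) pre-incubated 2 h, then treated with compounds 18-24 h at 37C/5% CO2 in concentration-response. CellTiter-Fluor viability read first; BugLite luciferase luminescence after 15 min at room temperature gives Nrf2 activity.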
# KB-V1 cytotox – kills drug-selected multidrug resistant KB-V1 cells | KB-V1 MDR cells viability, CellTiter-Glo, 72 h | Potency, µM (doses to about 46.1 µM), most hits filed as cytotoxic | actives 3.4% (n = 400,000) | AID 1347076; also: potency is read from the fitted curve at half-maximal effect; nearly all actives have a fitted effect of over 60% in size
#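 Following 72 h at 37 degrees C with compound, KB-V1 cell viability was read by CellTiter-Glo luminescence, medium being phenol-red-free DMEM plus 10% FBS; concentration-response parameters came from normalized, curve-fitted qHTS data.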
# * hit, by the source's call; i = inactive; u = inconclusive; x = no result shown. The list is not random: actives were taken first. Their share in the collection is about 5.7%. Unless noted, calls follow the shape of the dose curve; as a rule, active = well fitted curve in the direction sought with a large enough effect; inconclusive = small, poorly fitted or top-dose-only effect, or another doubt; inactive = no such curve, though single readings can be large; an effect the other way counts as inactive or inconclusive. Unless noted, % is scaled to controls: 0 for no effect and ±100 for the full control effect.
SMILES,A549 tox,Giardia killer,KB-3-1 cytotox,PI4K2A block,Nrf2 inh,KB-V1 cytotox
CCOC(=O)[C@]12Cc3cc(C)ccc3[C@H]1N(CCC(=O)OC)C(=O)c1ccccc12,x,x,13µM*,6.3,x,4.11µM*
COC(=O)C1=C(c2cc3ccccc3s2)C[C@@H]2CC[C@H]1N2C(=O)NCc1ccc(F)cc1,-5.0%,4.5,i,-6.6,u,i
CCCNC(=O)c1c(N)n(Cc2ccco2)c2nc3ccccc3nc12,6.7%,20.7,i,-15.5,-10.0%,i
CC12CCC3C(CCCC4CC(=O)CCC43C)C1CCC2O (stereo not given),-6.1%,-10.9,u,1.3,7.2%,7.31µM*
Cc1ccccc1Cn1cccc(C(=O)Nc2cc(Cl)ccc2C#N)c1=O,13.2%,x,i,-0.4,x,u
CC(C)(O)/C=C/C(=O)C(C)(O)C1C(O)CC2(C)C3CC=C4C(C=C(O)C(=O)C4(C)C)C3(C)C(=O)CC12C (stereo not given),2.31µM*,8.6,0.184µM*,-14.2,1.46µM*,0.92µM*
COC(=O)C1=C(c2ccc(-c3ccccc3)c(F)c2)C[C@@H]2CC[C@H]1N2C(=O)N1CCCCC1,-20.8%,-0.2,i,0.7,u,u
C=C1C(=O)C(C)=C2C(=O)N3Cc4[nH]c5ccccc5c4CC3(C(=O)OC)C12 (stereo not given),x,x,x,-10.8,x,x
CCOC(=O)NC(C)(C)Cc1ccc(Cl)cc1,x,x,x,1.3,x,x
COC1/C=C/C=C(\C)Cc2cc(O)c(Cl)c(c2)N(C)C(=O)CC(OC(=O)C(C)C)C2(C)OC2C(C)C2CC1(O)NC(=O)O2 (stereo not given),u,u,u,-2.3,8.2µM*,0.731µM*
CC[C@@H](C(=O)[C@@H](C)[C@@H](O)[C@H](C)[C@@H]1O[C@@H]([C@@H](CC)C(=O)O)CC[C@@H]1C)[C@H]1O[C@]2(C=C[C@@H](O)[C@]3(CC[C@@](C)([C@H]4CC[C@](O)(CC)[C@H](C)O4)O3)O2)[C@H](C)C[C@@H]1C,4.61µM*,-12.2,u,-0.9,1.46µM*,u
C[n+]1c(-c2ccccc2)cc(CCCCc2cc(-c3ccccc3)[n+](C)c(-c3ccccc3)c2)cc1-c1ccccc1,-10.2%,-1.3,u,0.4,-15.0%,i
COc1ccc(C)cc1NC(=O)N(Cc1ccc2c(c1)OCO2)C1CCN(Cc2ccccc2)CC1,-18.1%,x,i,-2.8,9.0%,i
CCCOC(=O)c1ccc(-[n+]2c(-c3ccccc3)cc(-c3ccccc3)cc2-c2ccccc2)cc1,u,8.2,16.4µM*,-7.6,u,i
CCOC(=O)[C@]12Cc3cc4c(cc3[C@H]1N(Cc1ccccc1)C(=O)c1ccccc12)OCO4,-25.5%,-10.1,u,0.9,u,u
COc1ccc(N2CCN(c3ncnc4c3nc3n4CCCCC3)CC2)cc1,-22.5%,x,u,-13.6,16.4µM*,u
O=C(c1cncc(Br)c1)N1CCN(S(=O)(=O)c2ccc3ccccc3c2)CC1,0.6%,13.7,i,-0.4,u,i
O=C(c1cc(C(=O)NCc2ccc(Cl)cc2)c(=O)n(Cc2ccc(Cl)cc2)c1)c1cc(F)ccc1O,u,-4.2,u,-12.6,u,7.31µM*
CCOC(=O)c1cnc(SCc2ccc(Cl)c(Cl)c2)nc1N1CC1,-24.5%,10.4,i,-0.8,-23.1%,8.2µM*
CC(C)Oc1cccc(NC(=O)c2ccccc2C(F)(F)F)c1,x,x,x,i,x,x
COc1ccc(OC)c(CC(C)N)c1 (stereo not given),x,x,x,i,x,x
CC(=O)OC1CCC2(C)C(CCC3C4CC(N5CC5)C(C(C)=O)C4(C)CC(=O)C32)C1 (stereo not given),14.6µM*,-18.8,i,2.1,8.2%,i
CCOC(=O)[C@]12Cc3ccc(C)cc3[C@H]1N(C1CCCCC1)C(=O)c1cc(OC)ccc12,x,x,u,9.9,x,4.61µM*
O=C(Oc1ccc2ccc(OC(=O)N3CCCCCC3)cc2c1)N1CCCCCC1,-6.0%,9.5,i,-4.8,u,i
Cc1cccc(-c2nc3ccc(C(=O)N4CCC5(CC4)OCCO5)cc3nc2-c2cccc(C)c2)c1,u,18.0,u,-2.0,u,i
SMILES,A549 tox,Giardia killer,KB-3-1 cytotox,PI4K2A block,Nrf2 inh,KB-V1 cytotox
CCOC(=O)[C@]12Cc3cc(C)ccc3[C@H]1N(C1CCCCC1)C(=O)c1ccccc12,x,x,1.64µM*,16.7,x,2.59µM*
ClCCN(CCCl)c1ccc(C=Nc2ccc(/C=C/c3ccncc3)cc2)cc1,x,x,i,x,x,i
CCOC(=O)C1(c2ccccc2)CCN(CC(=O)Nc2ccc(C)cc2)CC1,-1.9%,15.3,i,-6.8,-18.3%,u
CCOC(=O)c1ccccc1OC(=O)NNc1ccccc1,1.6%,9.3,11.6µM*,1.1,u,i
Cc1cc(OCC(=O)N2CCN(CCc3ccncc3)CC2)cc(C)c1Cl,0.2%,x,i,7.5,1.6%,i
CCOC(=O)c1ccc(NC(=O)c2cccn(Cc3ccccc3F)c2=O)cc1,-2.7%,x,i,-17.3,x,5.8µM*
Cc1ccc([N+](=O)[O-])[c]2c1[O][Hg]2,x,x,x,-24.5,x,x
Cc1ccc(CNCCc2ccccc2F)cc1,1.5%,8.0,i,-3.0,22.0%,i
COC(=O)C1=C(c2cccc(OCc3ccccc3)c2)C[C@@H]2CC[C@H]1N2C(=O)NCc1ccc(Cl)cc1,-13.1%,-13.0,u,0.4,23.1µM*,u
COc1ccc(Cn2c(N)c(C(=O)NCc3ccco3)c3nc4ccccc4nc32)cc1OC,u,-6.9,u,3.5,u,20.6µM*
COc1ccc(C2CC(=O)Oc3c2c(=O)oc2ccccc32)c(OC)c1OC (stereo not given),1.7%,x,u,5.3,1.0%,i
CN(CCc1ccccn1)Cc1ccc(Cl)cc1,u,18.8,i,8.2,u,i
ClCCN(CCCl)c1ccc(C=Nc2ccncc2)cc1,x,x,i,x,x,i
COc1ccc(C2=CC(c3ccc4c(c3)OCO4)c3c(c4ccccc4oc3=O)O2)cc1OC (stereo not given),-12.2%,8.6,2.91µM*,-2.0,-18.6%,2.59µM*
CC[C@H](C)[C@@H]1NC(=O)CNC(=O)c2csc(n2)[C@H](C(C)(C)O)OC(=O)C(C)(C)[C@H](CCCC(C)(Cl)Cl)OC(=O)c2csc1n2,x,x,0.461µM*,-0.9,x,13µM*
COC(=O)C1=C(c2cc3ccccc3o2)C[C@@H]2CC[C@H]1N2C(=O)N1CCOCC1,2.0%,-0.5,5.8µM*,-0.5,18.9%,23.1µM*
CC[n+]1c(SC)ccc2cc(OC)ccc21,u,3.7,i,-4.1,18.4µM*,u
CCOC(=O)[C@]12Cc3ccccc3[C@H]1N(C(C)C)C(=O)c1ccccc12,x,x,20.6µM*,5.0,x,i
